{"source": "PubChem BioAssay AID1347165", "about": "(National Center for Advancing Translational Sciences (NCATS), 2019)", "note": "Among all 220,000 compounds or so, about 5,700 (2.6%) were called active. Not shown: some 18% with an inconclusive outcome. What follows is part of a selection rich in actives, with near analogues and random picks from the rest. A number with no mark means an inactive call. Calls come from the whole dose curve; as a rule, active = well fitted inhibition curve with a large enough effect; inconclusive = small, poorly fitted or top-dose-only effect; inactive = no such curve, though single readings can be large or run the other way. Potency is the fitted concentration of half-maximal effect."}
{"target": "Lysine-specific demethylase 5B (Homo sapiens) (UniProt Q9UGL1)", "sequence (Q9UGL1 whole entry, looked up)": "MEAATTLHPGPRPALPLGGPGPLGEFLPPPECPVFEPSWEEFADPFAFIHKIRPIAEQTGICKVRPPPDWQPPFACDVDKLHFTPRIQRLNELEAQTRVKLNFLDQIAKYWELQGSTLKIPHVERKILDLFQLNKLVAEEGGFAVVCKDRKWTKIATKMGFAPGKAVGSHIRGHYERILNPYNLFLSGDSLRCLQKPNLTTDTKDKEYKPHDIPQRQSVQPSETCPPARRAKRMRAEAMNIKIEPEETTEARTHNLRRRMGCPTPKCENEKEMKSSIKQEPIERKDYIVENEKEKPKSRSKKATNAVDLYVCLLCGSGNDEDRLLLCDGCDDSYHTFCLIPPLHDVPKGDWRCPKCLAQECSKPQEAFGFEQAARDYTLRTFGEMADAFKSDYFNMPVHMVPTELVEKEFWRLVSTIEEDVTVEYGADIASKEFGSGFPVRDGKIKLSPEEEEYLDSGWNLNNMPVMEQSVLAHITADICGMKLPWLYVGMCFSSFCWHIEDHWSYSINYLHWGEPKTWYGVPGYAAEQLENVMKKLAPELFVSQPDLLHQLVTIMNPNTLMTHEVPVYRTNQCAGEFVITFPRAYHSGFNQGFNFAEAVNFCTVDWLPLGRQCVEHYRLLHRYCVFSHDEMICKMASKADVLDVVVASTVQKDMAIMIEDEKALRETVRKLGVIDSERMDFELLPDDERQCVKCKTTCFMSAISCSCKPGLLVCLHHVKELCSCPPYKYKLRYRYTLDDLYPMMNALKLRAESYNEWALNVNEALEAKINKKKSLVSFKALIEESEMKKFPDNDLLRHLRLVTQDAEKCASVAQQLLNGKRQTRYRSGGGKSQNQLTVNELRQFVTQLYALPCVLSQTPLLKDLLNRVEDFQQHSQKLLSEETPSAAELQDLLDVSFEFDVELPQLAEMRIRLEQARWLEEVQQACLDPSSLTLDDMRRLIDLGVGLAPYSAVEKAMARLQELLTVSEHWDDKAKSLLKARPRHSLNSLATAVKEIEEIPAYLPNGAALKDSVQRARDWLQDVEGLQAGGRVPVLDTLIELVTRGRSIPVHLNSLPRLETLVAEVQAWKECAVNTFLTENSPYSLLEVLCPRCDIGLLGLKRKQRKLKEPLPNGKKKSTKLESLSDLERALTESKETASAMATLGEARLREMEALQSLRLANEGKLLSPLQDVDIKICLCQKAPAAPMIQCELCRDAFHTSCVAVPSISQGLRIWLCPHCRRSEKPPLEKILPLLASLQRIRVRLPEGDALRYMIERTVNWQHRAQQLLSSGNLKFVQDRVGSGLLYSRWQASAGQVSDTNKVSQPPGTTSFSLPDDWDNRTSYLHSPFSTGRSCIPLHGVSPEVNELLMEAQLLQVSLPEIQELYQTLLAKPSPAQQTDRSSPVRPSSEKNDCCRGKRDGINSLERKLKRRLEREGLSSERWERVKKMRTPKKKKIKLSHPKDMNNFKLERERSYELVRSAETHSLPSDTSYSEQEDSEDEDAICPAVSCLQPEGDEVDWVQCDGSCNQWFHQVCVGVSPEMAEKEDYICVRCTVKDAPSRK", "test": "Primary screen for KDM5B Histone Demethylases FDH-coupled qHTS; note: nearly all actives have a fitted effect of over 70% in size; for activity change, negative = inhibition: 0% is about no effect", "conditions": "FDH-coupled NADH fluorescence (FDH is formaldehyde dehydrogenase); series mostly up to 57.7 µM; activity change, negative = inhibition: at the top concentration", "text": "Assay Submitter (PI): Qin Yan, Ph.D. (Yale University) and Xiaodong Cheng, Ph.D. (MD Anderson) This project was funded as part of the NCI NEXT Program and Chemical Biology Consortium (CBC) The histone demethylases, KDM5A and KDM5B catalyze the demethylation of lysine 4 on histone H3 (H3K4me3/2). They are overexpressed in a variety of cancers and have been implicated in cancer cell growth, metastasis, drug resistance, and tumor growth. KDM5A is amplified and overexpressed in breast and gastric cancer; and is translocated in leukemia. While KDM5B is highly expressed in human mammary tumors and breast cancer cell lines, but not in normal adult breast tissue. Moreover, knockdown of KDM5B leads to upregulation of tumor suppressor genes, including BRCA1. The goal of this project is to employ qHTS to identify selective small molecule inhibitors of KDM5A/B demethylase activity to better understand the role of KDM5 in cancer and to develop novel therapies. We employed an FDH-coupled assay previously reported by Sakurai et al. to monitor in vitro KDM5 demethylase activity. Compounds showing dose response inhibition are re-acquired, validated, and tested for non-specific interference with the formaldehyde dehydrogenase (FDH) counterscreen. True inhibitors are validated using an AlphaLisa secondary screen, which employs an H3K4(me2-1)-specific antibody to monitor demethylation of a biotin-tagged H3K4(me3) peptide substrate. Inhibitors are profiled against KDM4A and KDM6A AlphaLisa counterscreens to determine level of demethylase specificity; and against the TruHits counterscreen to eliminate non-specific inhibitory activity on the AlphaLISA detection method. Selective inhibitors identified from the primary and secondary screening are tested in cells using immunofluorescence to monitor global H3K4 tri-methylation as a measure of KDM5A/B inhibition. Early Translation Branch (ETB) National Center for Advancing Translational Sciences (NCATS), Rockville, MD National Institute of Health (NIH), Bethesda, Maryland [1] Sakurai, M et al. A miniaturized screen for inhibitors of Jumonji histone demethylases. Mol Biosyst. 2010 Feb;6(2):357-64. doi: 10.1039/b912993f. Epub 2009 Oct 8.\nMaterials: 1536-well Black, solid bottom, medium binding assay plate is purchased from Greiner Bio-one. The enzymes (KDM5B) and substrate (H3K4me3/2) are provided by the principal investigators. The buffer for this assay is composed of 50mM HEPES at pH 7.5 with 0.01% Tween-20. FDH coupled Demethylase qHTS protocol: Three microliter enzyme mix (buffer + 200nM KDM5BDeltaAP final concentration) is dispensed into the assay plate using the BioRAPTR Flying Reagent Dispenser (FRD; […]). Compound (at various final concentration) and control solution is pin transferred to the assay plate using the Kalypsys 1536-pin tool apparatus. The assay plate is incubated for 10 min at room temperature followed by addition of 1uL substrate mix (buffer + 100uM ascorbic acid, 50uM ferrous ammonium sulfate, 12.5uM H3K4Me3, 25uM a-ketoglutarate, 0.25 mM NAD+, 0.25 U/mL formaldehyde dehydrogenase using the FRD yielding a total reaction volume of 4 uL. Initial fluorescence (Read1) is detected using the PerkinElmer ViewLux plate reader equipped with 340 nm excitation and 450 nm emission filters. The final fluorescence (Read2) signal is obtained after 30 min of room temperature incubation. Delta RFU is calculated (Read2 - Read1) and is used to generated dose response curves."}
{"smiles": "COc1cccc(/C=C/C(=O)c2nc3ccccc3s2)c1OC(F)F", "activity change, negative = inhibition": "-17%"}
{"smiles": "CCC(C(=O)Nc1cccc(-c2nc3cccnc3s2)c1C)c1ccccc1", "note": "(stereo not drawn)", "activity change, negative = inhibition": "-12.9%"}
{"smiles": "COCCCNC(=O)c1ccc2c(c1)n(Cc1cccc(OC)c1)c(=O)c1ccnn12", "activity change, negative = inhibition": "-15%"}
{"smiles": "CCc1ccc(NC(=O)Cn2ccn3nc4c(c3c2=O)CCCC4)cc1", "Potency": "20 µM (active)"}
{"smiles": "Cn1ncc2c(C(=O)NCc3cccnc3)cc(C(C)(C)C)nc21", "Potency": "100 µM (active)"}
{"smiles": "NC(=O)Cn1ccc2cc(OCC3CCN(C(=O)C4CCCC4)CC3)cnc21", "Potency": "35.5 µM (active)"}
{"smiles": "COc1ccccc1-c1[nH]nc2ncc(-c3cccc(CO)c3)nc12", "Potency": "39.8 µM (active)"}
{"smiles": "Cn1c(=O)[nH]c(=O)c2c1nc(N1CCC(Cc3ccccc3)CC1)n2CCCc1ccccc1", "activity change, negative = inhibition": "10.3%"}
{"smiles": "CCC(CC)NC(=O)c1ccc(-c2nnc3ccc(NC(=O)C4CCC4)cn23)cc1", "Potency": "10 µM (active)"}
{"smiles": "Cc1[nH]c2ccccc2c1C(=O)C(=O)NC1CCS(=O)(=O)C1", "note": "(stereo not drawn)", "activity change, negative = inhibition": "-13%"}
{"smiles": "CCCCc1ccc(C(=O)NCc2cccnc2)cc1", "activity change, negative = inhibition": "12.1%"}
{"smiles": "Cc1oc2ccn(Cc3cccc(F)c3)c(=O)c2c1C(=O)NCc1cccnc1", "activity change, negative = inhibition": "1.67%"}
{"smiles": "O=C(Nc1ccc2oc(-c3cccc(Cl)c3)nc2c1)c1ccc(F)cc1", "activity change, negative = inhibition": "12.7%"}
{"smiles": "Cc1ccc(C2=NC3(CCN(C(=O)c4ccc(C#N)cc4)CC3)ON2)cc1", "activity change, negative = inhibition": "-5.83%"}
{"smiles": "CC(C)n1cnnc1CC1CCN(C(=O)CCCc2ccccc2)C1", "note": "(stereo not drawn)", "activity change, negative = inhibition": "-17.5%"}
{"smiles": "CCOc1ccc(/C=C2/Cc3c(O)cccc3C2=O)cc1", "activity change, negative = inhibition": "11.1%"}
{"smiles": "Cc1ccccc1NC(=O)Cn1c(=O)n(Cc2ccco2)c(=O)c2ccc(C(=O)NC3CCCC3)cc21", "activity change, negative = inhibition": "-27.5%"}
{"smiles": "Cc1nc(CNC(=O)[C@H]2CCC[C@@H](O)C2)nc2c1CCCC2", "activity change, negative = inhibition": "-18.8%"}
{"smiles": "O=C(c1ccco1)N1Cc2[nH]cnc2C[C@H]1c1nc(-c2ccncc2)no1", "activity change, negative = inhibition": "-23.5% [at 86.2 µM]"}
{"smiles": "COc1cccc(-c2ncc3c(n2)OCCN(Cc2ccc(F)cc2F)C3=O)c1OC", "activity change, negative = inhibition": "-12.7% [at 86.2 µM]"}
{"smiles": "COCCNC(=O)c1cc(-c2cccc(Cl)c2)on1", "activity change, negative = inhibition": "-6.23%"}
{"smiles": "Cn1ccc2cc(S(=O)(=O)N3CCC(C(=O)NCCN4CCCC4)CC3)ccc21", "activity change, negative = inhibition": "-8.91%"}
{"smiles": "Cc1nc(-c2cn(C3CCCN(C(=O)c4cccs4)C3)nn2)no1", "note": "(stereo not drawn)", "activity change, negative = inhibition": "13%"}
{"smiles": "CCCn1nc(C(=O)OCc2nc(-c3cccc(OC)c3)no2)c2ccccc2c1=O", "activity change, negative = inhibition": "-10.6%"}
{"smiles": "O=C(CCc1cccs1)N(CC1CCOC1)C1CC1", "note": "(stereo not drawn)", "activity change, negative = inhibition": "16.4%"}
{"smiles": "COc1ccc(-c2cc(C(=O)N3CCN(CC(=O)N4CCOCC4)CC3)c3ccccc3n2)cc1", "activity change, negative = inhibition": "-999%"}
{"smiles": "CN(C)c1ncccc1CNC(=O)Cc1ccccc1F", "activity change, negative = inhibition": "-3.47%"}
{"smiles": "CN1[C@@H](CCC(=O)N2CCN(c3ccccn3)CC2)CNC(=O)[C@@H]2[C@H]1CCN2Cc1csnn1", "Potency": "28.2 µM (active)"}
{"smiles": "Fc1ccc(Cc2nc3nccc(-c4cc5ccccc5o4)n3n2)cc1", "activity change, negative = inhibition": "-345%"}
{"smiles": "CC(C)CC(=O)N1CCN(c2nnc3ccccn23)CC1", "Potency": "28.2 µM (active)"}
{"smiles": "CCc1ccc(CNC(=O)C2CCN(c3nn4cc(-c5ccc(F)cc5)nc4s3)CC2)cc1", "activity change, negative = inhibition": "13.6%"}
{"smiles": "COCCn1c(-c2cccc(OC)c2)cnc1NC(=O)NCCc1ccccc1", "activity change, negative = inhibition": "-4.88%"}
{"smiles": "O=S(=O)(Oc1ccccc1C(=S)N1CCOCC1)c1ccc(Cl)cc1", "activity change, negative = inhibition": "-14.3%"}
{"smiles": "Cc1[nH]c2ccccc2c1C=O", "activity change, negative = inhibition": "3.68%"}
{"smiles": "COCCN1C(=O)c2cccn2CC1CNC(=O)c1ccccc1F", "note": "(stereo not drawn)", "activity change, negative = inhibition": "-17.1%"}
{"smiles": "Cc1ccc(C)c(-c2cc3c(=O)n(CCNC(=O)Cc4ccsc4)ccn3n2)c1", "activity change, negative = inhibition": "16.8%"}
{"smiles": "COc1ccc2cc(C(=O)N3C[C@@H](Oc4ccccc4)C[C@H]3C(=O)N3CCOCC3)[nH]c2c1", "Potency": "28.2 µM (active)"}
{"smiles": "Cc1nc(-c2cn(C3CCCN(C(=O)c4cc(F)ccc4F)C3)nn2)no1", "note": "(stereo not drawn)", "activity change, negative = inhibition": "18.6%"}
{"smiles": "CC(=O)Nc1ccc(C2(C(=O)NCCCN3CCOCC3)CCCCC2)cc1", "activity change, negative = inhibition": "-14.7%"}
{"smiles": "O=C(Nc1ccc(F)cc1F)c1ccc2c(c1)n(Cc1cccc(F)c1)c(=O)c1ccnn12", "activity change, negative = inhibition": "-0.702%"}
{"smiles": "O=C1c2cnc(-c3ccc(Cl)cc3)nc2OCCN1Cc1ccccc1", "activity change, negative = inhibition": "-17.4% [at 86.2 µM]"}
{"smiles": "CC(C)(Oc1nn(CCOc2ccccc2)c2ccccc12)C(=O)NCCCn1ccnc1", "activity change, negative = inhibition": "-4.34%"}
{"smiles": "COc1ccc(CNC(=O)c2ccc(CS(=O)c3ccc(C)cc3)o2)cc1OC", "note": "(stereo not drawn)", "activity change, negative = inhibition": "-8.94%"}
{"smiles": "O=C(O)CNS(=O)(=O)c1cccc(F)c1", "activity change, negative = inhibition": "-20.7%"}
{"smiles": "O=C1CC(c2ccc(C(F)(F)F)cc2)c2sc(C(=O)O)c(-c3ccccc3)c2N1", "note": "(stereo not drawn)", "activity change, negative = inhibition": "12.2%"}
{"smiles": "Cc1ccc2c(C(=O)N3CCCC(C#N)C3)cc(-c3cnn(C(C)C)c3)nc2c1", "note": "(stereo not drawn)", "Potency": "28.2 µM (active)"}
{"smiles": "Cc1ccc(-n2nnnc2SCc2nc3ccsc3c(=O)[nH]2)c(C)c1", "activity change, negative = inhibition": "0.7%"}
{"smiles": "COc1ccc2c(C)c(CC(=O)NCc3ccco3)c(=O)oc2c1", "activity change, negative = inhibition": "-963%"}
{"smiles": "Cn1c(=O)c2c(nc(SCC(=O)Nc3ccccc3F)n2Cc2ccccc2)n(C)c1=O", "activity change, negative = inhibition": "-9.27%"}
{"smiles": "COc1ccc(NC(=O)CN(C)c2nc(CN3CCOCC3)nc3sc(C)c(C)c23)cc1", "activity change, negative = inhibition": "5.89%"}
{"smiles": "Cc1nc(-c2cn(C3CCCN(C(=O)c4sccc4C)C3)nn2)no1", "note": "(stereo not drawn)", "activity change, negative = inhibition": "5.05%"}
{"smiles": "Cc1nc(CCNc2nccc(-c3cccnc3)n2)nc2c1CCCC2", "Potency": "28.2 µM (active)"}
{"smiles": "O=C(NC(=S)NC1CCCCC1)c1ccc(Cl)cc1", "activity change, negative = inhibition": "-10.9%"}
